GCN5L2 inh: blocks human GCN5L2 histone acetyltransferase. Potency, µM (titrated, usually from 58.9 µM), inactives show at the highest dose activity change, negative = inhibition, hits mostly inhibitors. 0.21% of 390,000 active. GCN5L2 HAT assay, ThioGlo1 CoA-SH fluorescence. Q92830; also: % is scaled to controls: 0 for no effect and ±100 for the full control effect
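Enzyme at 20nM final was mixed with library compounds for 15 min at room temperature. Peptide H3(1-25) at 75uM, acetyl-CoA at 70uM and ThioGlo1 at 50uM were then added. Plates were read immediately and after 20 min (Ex340nm/Em540nm).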
PLK1 PBD block: inhibitors of human PLK1 polo-box domain binding | AID 720504 | Potency, µM, without a hit: max response, negative = inhibition, usual class: inhibitors | P53350 | Plk1 PBD binding of FITC phosphopeptide, fluorescence polarization | 2.8% of 360,000 active; also: series mostly up to about 57 µM; % is scaled to controls: 0 for no effect and ±100 for the full control effect; nearly all actives have a fitted effect of over 65% in size
Target sequence (P53350 whole entry, looked up, the tested form may be a part): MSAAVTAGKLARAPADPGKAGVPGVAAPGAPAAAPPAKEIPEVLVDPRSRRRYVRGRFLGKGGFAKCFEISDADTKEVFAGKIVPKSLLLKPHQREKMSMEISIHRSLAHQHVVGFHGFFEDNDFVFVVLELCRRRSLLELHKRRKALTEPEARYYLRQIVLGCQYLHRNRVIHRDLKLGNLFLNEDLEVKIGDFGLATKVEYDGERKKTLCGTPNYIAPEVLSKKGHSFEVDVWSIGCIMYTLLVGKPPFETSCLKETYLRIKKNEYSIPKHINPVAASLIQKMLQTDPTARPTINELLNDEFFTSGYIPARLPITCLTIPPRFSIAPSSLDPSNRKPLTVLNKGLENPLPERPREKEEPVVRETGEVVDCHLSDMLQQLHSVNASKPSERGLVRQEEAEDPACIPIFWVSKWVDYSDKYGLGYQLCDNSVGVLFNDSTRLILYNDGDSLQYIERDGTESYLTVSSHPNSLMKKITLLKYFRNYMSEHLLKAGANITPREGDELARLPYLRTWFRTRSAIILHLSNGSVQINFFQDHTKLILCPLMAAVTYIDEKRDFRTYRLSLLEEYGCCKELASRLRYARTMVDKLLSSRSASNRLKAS
TSG101-PTAP inh: blocks PTAP/TSG101 interaction to inhibit HIV-1 budding | Q99816 | Fluorescence polarization, FITC-PTAP peptide / Tsg101 binding | Potency, µM (series often up to 115 µM), for the others: top-dose activity change, negative = inhibition, hits mostly inhibitors | 340,000 tested, under 10 active; active = well fitted inhibition curve with a large enough effect in the main read-out, with a control signal flat, not every such curve was filed as active; inconclusive = small, poorly fitted or top-dose-only effect, or effect the other way, or a change in a side signal; inactive = no such curve, though single readings can be large or run the other way; also: % of control where 0% means no effect
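Tsg101 binding domain (10 uM final) was mixed with compound and a FITC-labeled PTAP peptide (50 nM final) in HEPES pH 7.5 buffer with NaCl, Tween 20, EDTA and TCEP; fluorescence polarization was read after 20 min at r.t.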
USP1-UAF1 inh: blocks the human USP1/UAF1 deubiquitinase complex. AID 743255. recombinant USP1/UAF1, Ub-Rhodamine cleavage fluorescence. 0.23% of 390,000 active. Potency, µM (doses to about 57.1 µM), for the others: at the highest dose activity change, negative = inhibition, most hits filed as inhibitors. O94782; also: % is scaled to controls: 0 for no effect and ±100 for the full control effect; nearly all actives have a fitted effect of over 60% in size
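Step one: compound is pinned into 1nM USP1/UAF1 in HEPES pH 7.8 buffer with TCEP. Step two: 15 min room-temperature incubation. Step three: Ub-Rho (150nM final) starts cleavage, tracked by fluorescence over six one-minute reads.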
VDR inh: inhibitors of human vitamin D receptor; 0.93% of 400,000 active; AID 504847; Potency, µM, without a hit: max response, negative = inhibition, actives largely listed as inhibitors; VDR-SRC2-3 peptide fluorescence polarization, 2 h; P11473; also: % is scaled to controls: 0 for no effect and ±100 for the full control effect
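Two reagent solutions held at 4 deg C in the dark were dispensed, compounds pinned at 23 nl, and the mixture incubated 2 h at room temperature. Read-out: fluorescence polarization of VDR–SRC2-3 peptide binding.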
* = called active by the depositor; ? = inconclusive; · = no result shown. Only some compounds are listed: those with a hit (about 3% of all), similar ones and a draw of the others. Unless noted, calls follow the shape of the dose curve; as a rule, active = well fitted curve in the direction sought with a large enough effect; inconclusive = small, poorly fitted or top-dose-only effect, or another doubt; inactive = no such curve, though single readings can be large; an effect the other way counts as inactive or inconclusive. Potency is read from the fitted curve at half-maximal effect.

SMILES	GCN5L2 inh	PLK1 PBD block	TSG101-PTAP inh	USP1-UAF1 inh	VDR inh
CCCCCC#CCC#CCC#CCC#CCCCC(=O)O	2.2µM*	·	·	·	·
CSCC[C@H](NC(=O)c1ccc2c(c1)OCO2)c1nnc2ccccn12	-15%	-13%	-2%	-14%	2%
NC(=O)CC[C@H](NC(=O)c1ccc(F)cc1)C(=O)OCC(=O)Nc1c(F)c(F)c(F)c(F)c1F	0%	-1%	-4%	-17%	0%
COc1cccc(C(=O)NCCSc2c(-c3ccc(F)cc3)[nH]c3ccccc23)c1OC	-2%	·	·	?	-22%
O=C1C(Cl)=C(N2CCC(C(=O)O)CC2)C(=O)c2ccccc21	?	?	-1%	25µM*	?
COC(=O)C1C(=O)C2=C(CC1C)NC(=O)CC2c1ccccc1 (stereo unspecified)	-16%	2%	-1%	-23%	4%
CCOC(=O)c1c(NC(=O)COc2ccccc2Br)sc2c1CCCCC2	-4%	·	·	12%	89µM*
O=C(O)/C=C/c1cn(Cc2ccccc2)nc1-c1ccccc1	-20%	-4%	0%	2%	0%
C=C1C(=O)OC2C=C(C)CCC=C(C)CCC12 (stereo unspecified)	-21%	·	·	·	40µM*
COc1ccc(C(C)(O)c2nc(-c3ccc4c(c3)OCO4)cs2)cc1 (stereo unspecified)	·	-8%	·	·	·
COc1cc(NCCCCC(C)N)c2nccc(C)c2c1 (stereo unspecified)	·	-3%	·	?	·
Cc1ccc(S(=O)(=O)N2CCN(C(=O)/C=C/c3ccco3)CC2)cc1	3%	-19%	-1%	-2%	-1%
Cc1ccccc1NC(=O)N1CCN(S(=O)(=O)c2ccccc2)CC1	11%	17µM*	2%	-21%	-20%
CCCCCOc1ccc(CSc2n[nH]c(C)n2)cc1	-2%	30µM*	-1%	-4%	?
CN(C)c1ccc(NC(=O)Nc2ccc3c(c2)c(=O)n(C)n3-c2ccccc2)cc1	·	-8%	·	·	·
COC(=O)c1cc2oc3ccccc3c2n1CC(=O)Nc1cccc(SC)c1	1%	·	·	-12%	2%
O=[N+]([O-])c1ccc(Cl)cc1Sc1cccc2cccnc12	-13%	-8%	-2%	3%	-15%
O=C(c1ccc(N2CCOCC2)c([N+](=O)[O-])c1)N1CCCC(C(F)(F)F)C1 (stereo unspecified)	-2%	-9%	-1%	-9%	-15%
O=C(COc1ccc2ccccc2c1)N/N=C/c1ccccn1	24%	19µM*	-1%	-11%	-18%
O=C(Nc1nc(-c2cccs2)cs1)C1=COCCO1	0%	3.4µM*	-1%	-8%	?
Cc1ccccc1NC(=O)CSc1ccc(-c2ccco2)nn1	22%	-12%	0%	-4%	-11%
CCOc1ccc(S(=O)(=O)Nc2cccc(-c3ccc(N4CCCC4)nn3)c2)cc1	-4%	·	·	-31%	11%
Cc1cccc(C)c1OCC(=O)Nc1nc(-c2ccc(Br)cc2)ns1	-11%	·	·	-4%	4%
COc1ccc(NC(=O)c2ccco2)cc1NC(=O)c1cc2ccccc2o1	-18%	-7%	-4%	-5%	5%
O=C(O)c1ccc(COc2ccccc2/C=C2\NC(=O)N(Cc3ccccc3F)C2=O)cc1	-25%	27µM*	2%	-15%	-13%
COc1ccc(-c2cc(C(F)(F)F)nc(S(=O)(=O)CCCC(=O)Nc3cccc(O)c3)n2)cc1OC	-8%	-26%	2%	-8%	?
CS(=O)(=O)c1ccc(Cl)c(NC(=O)Cc2c(F)cccc2Cl)c1	20%	1%	-5%	-1%	-14%
Cc1cc(C)cc(NC(=O)C2CCN(C(=O)[C@@H]3Cc4ccccc4CN3)CC2)c1	-1%	4.7µM*	-10%	-22%	?
Cc1nc(C)c(C(=O)NCc2ccccc2Cl)o1	-1%	21µM*	1%	-18%	-28%

High-throughput results deposited in PubChem BioAssay by National Center for Advancing Translational Sciences (NCATS).
